Source: PubChem BioAssay
DT40 TDP1 no CPT: qHTS for Inhibitors of human tyrosyl-DNA phosphodiesterase 1 (TDP1): qHTS in cells in absence of CPT; DT40 Tdp1-/- hTDP1 cells, no CPT, ATP luminescence, 48 h; Potency, µM (titrated, usually from 46.2 µM), inactives show top-dose activity change, negative = growth inhibition, actives largely listed as inhibitors; 15% of 420,000 active; also: potency is read from the fitted curve at half-maximal effect; % is scaled to controls: 0 for no effect and ±100 for the full control effect; nearly all actives have a fitted effect of over 55% in size
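DT40 Tdp1-/-;hTDP1 cells, no CPT (DMSO vehicle only), 400 cells/well; compounds pin-transferred; ≥48 hr, 37 °C; CellTiter-Glo 30 min RT dark, luminescence read.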
D3 ag: activates the human D3 dopamine receptor; P35462; D3R DiscoveRx beta-arrestin cells, luminescence, 90 min; max activation, %; 0.58% of 410,000 active; AID 652048; in the data active = max activation above about 30%; also: 0% is about no effect
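Agonist mode: compounds and dopamine controls were applied to plated cells for 90 min at 37 degrees C after an overnight attachment at 1500 cells/well. Luminescent read-out followed 30 - 60 minutes at room temperature with DiscoveRx detection reagent.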
D3 antag: blocks the human D3 dopamine receptor. P35462. D3R cells, DiscoveRx beta-arrestin luminescence, antagonist mode; active compounds read low. max response, negative = inhibition, %. 2.5% of 360,000 active; in the data active = max response below about -50%; inconclusive = no clear call, values can overlap the other calls; also: % is scaled to controls: 0 for no effect and ±100 for the full control effect
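Cells expressing the human receptor were seeded at 1500 cells/well, incubated overnight at 37 degrees C in 5% CO2, then exposed to library compounds with dopamine controls for 90 minutes at 37 degrees C before luminescent detection.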
TDP1 cell CPT: DT40-hTDP1 cell growth loss with CPT | 12% of 420,000 active | Potency, µM (titrated, usually from 46.2 µM), for inactives: at the top dose activity change, negative = growth inhibition, most hits filed as inhibitors | chicken DT40 Tdp1-/-;hTDP1 cells + 20 nM CPT, ATP luminescence, 48 h | AID 686979; also: potency is read from the fitted curve at half-maximal effect; % is scaled to controls: 0 for no effect and ±100 for the full control effect; nearly all actives have a fitted effect of over 55% in size
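Cell growth measured by CellTiter-Glo luminescence after a minimum 48 h, 37 C compound exposure with 20 nM CPT in Tdp1-knockout DT40 cells stably expressing hTDP1, seeded 400/well; qHTS titration format.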
IL1B secr inh: inhibitors of inflammasome signaling (IL-1 beta secretion); THP-1 LPS/ATP IL-1B secretion, AlphaLISA, 16 h; active compounds read low; activity change, % at 57.5 µM; 4.7% of 360,000 active; AID 743279; in the data active = activity change below about -50%; inconclusive = mostly about -30% to -49%; also: % is scaled to controls: 0 for no effect and ±100 for the full control effect
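Secreted IL-1B measured by AlphaLISA bead assay after 16 h compound exposure of THP-1 cells; compounds (final up to 57.5 uM) added 1 h before LPS (250 ng/mL) and ATP (1.25 mM) stimulation; lower signal means less secretion.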
ClpP mod: qHTS Assay for Activators of ClpP. ATP-dependent Clp protease proteolytic subunit (Bacillus subtilis (strain 168)), P80244. purified B. subtilis ClpP, FRET peptide cleavage, 20 min. Potency, µM (doses to about 57.5 µM), without a hit: top-dose activity change, negative = active. 1.9% of 340,000 active; active = well fitted falling curve with a large enough effect; inconclusive = small, poorly fitted or top-dose-only effect; inactive = no such curve, though single readings can be large or run the other way; also: potency is read from the fitted curve at half-maximal effect; the source files actives as falling curves though it sought activators and does not explain the sign; nearly all actives have a fitted effect of over 65% in size
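Buffer: 100 mM Tris/HCl pH8, 100 mM KCl, 0.05% low protease BSA, 2.5% glycerol, 0.01% Tween-20. ClpP 10 microg/mL final; 20 min RT; delta FRET normalized to ADEP and DMSO controls.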
* = called active by the depositor; i = inactive; ? = inconclusive; . = no result shown; [ ] = dose if it differs, or a comment. Shown are actives, neighbours in structure and some others; about 21% of the full set was active somewhere. Unless noted, calls follow the shape of the dose curve; as a rule, active = well fitted inhibition curve with a large enough effect; inconclusive = small, poorly fitted or top-dose-only effect; inactive = flat fitted curve, though single readings scatter.

SMILES | DT40 TDP1 no CPT | D3 ag | D3 antag | TDP1 cell CPT | IL1B secr inh | ClpP mod
O=C(NCCc1nc2ccccc2n1CCCOc1ccc2ccccc2c1)C1CCCCC1 | 11µM* | . | . | ? | . | -28%
COc1ccc(CNC(=O)CCCC(=O)n2nc(C)c3ccccc32)cc1 | 16% | 1 | -3 | 2% | 17 | -1%
NC(=O)c1sc2nc(-c3ccccc3)ccc2c1N | 5% | 1 | 17 | 18% | -11 | 24%
Cc1nc2cc(NS(=O)(=O)c3cccc4cccnc34)ccc2s1 | 9.2µM* | -2 | -6 | 16µM* | -14 | 0%
O=C(O)c1ccc(NS(=O)(=O)c2ccc3c(c2)C(=O)c2ccccc2C3=O)cc1 | -2% | -11 | -19 | -1% | -10 | .
NCCCCN | -3% | . | . | 2% | . | .
COc1ccc(CC(=O)NO)cc1 | ? | . | . | -6% | . | -1%
Cc1ccc(C)c(Cn2c(=O)c3c(nc4n3CCN4c3ccccc3)n(C)c2=O)c1 | 2% | 15 | . | 10% | . | ?
COc1ccc(-c2coc3c(C(=O)NCC4CCOCC4)cccc23)c(C)c1 | 10µM* | -6 | ? | 10µM* | -22 | -7%
CSc1ccc(CNC(=O)Cc2ccc(NC(=O)C3=C(C)OCCS3)cc2)cc1 | 2.9µM* | -10 | -10 | 2.9µM* | 23 | 1%
CCCCNc1c(-c2ccc(SC(C)CC)c(OC)c2)nc2ccc(C)cn12 (centres undefined) | 6.5µM* | 55* | 66 | 5.8µM* | -93* | 4%
COc1ccc(Cl)cc1NC(=O)CSC1=Nc2ccccc2C2=NC(CCC(=O)NCc3ccco3)C(=O)N12 (centres undefined) | ? | 5 | . | ? | . | -8%
CCOC(=O)c1ccc(CSc2nncn2N)o1 | -3% | -4 | -14 | -12% | 5 | 0%
O=c1cc(C(F)(F)F)[nH]c2ccccc12 | 21µM* | 4 | 12 | ? | 0 | 4%
COc1ccc(C(=O)N(C)CCCC2CCCC2)cc1OC1CCN(C(C)=O)CC1 | 16µM* | 3 | 3 | ? | 2 | 0%
CCCSc1nc(=S)n(Cc2ccccc2)c(C)c1C(C)=O | 23µM* | 0 | 0 | -20% | -3 | .
O=C(NCCc1ccccc1)c1ccc2nc(CCc3ccccc3)oc2c1 | -6% | 6 | . | -25% | . | 1%
CC(C)c1nc(SCC(=O)Nc2cccc3ccccc23)n[nH]1 | -19% | -3 | -5 | -20% | 6 | -1%
Cc1cccn2c(=O)c3cc(C(=O)NC(C)(C)C)n(C)c3nc12 | 18µM* | 12 | . | ? | . | 5%
COc1ccc(-c2ccc3c(c2)S(=O)(=O)c2cccc(C(=O)O)c2C3=O)cc1OC | 12% | 5 | 16 | -5% | 21 | -3%
CCN1CCN(/C=N/c2nc3c(s2)CCCC3)CC1 | -14% | 0 | -75* | -9% | 0 | -1%
CCOC(=O)c1c(C)oc2c(Cl)cc(NS(=O)(=O)c3ccc(Cl)c(C)c3)cc12 | 26µM* | -6 | . | ? | . | -1%
COc1ccc(-n2c(=S)[nH]c3cc(C(=O)Nc4ccc(F)cc4)ccc3c2=O)c(OC)c1 | ? | -10 | -30 | 16µM* | ? | .
CCCOc1ccc(C(=O)Nc2ccc3nn(-c4ccc(OC)c(Cl)c4)nc3c2)cc1 | ? | -23 | . | -22% | . | 4%
O=c1cc(N2CCCC2)c(-c2ccccc2)n[nH]1 | -10% | -9 | -14 | -9% | -6 | .
SMILES | DT40 TDP1 no CPT | D3 ag | D3 antag | TDP1 cell CPT | IL1B secr inh | ClpP mod
COc1ccc(-c2nc(C)c(CCNC(=O)c3ccccc3Br)s2)cc1OC | ? | 1 | . | ? | . | 4%
CNC(=O)C1CCC(Cn2c(=O)c3sccc3n(CC(=O)Nc3ccc(C)c(F)c3)c2=O)CC1 (centres undefined) | ? | -2 | . | ? | . | -3%
O=C(c1cccn2c(=O)c3cc(Cl)ccc3nc12)N1CCOCC1 | -13% | 1 | -6 | 3% | 14 | 18µM*
CCc1ccc(NS(=O)(=O)c2ccc3oc(=O)ccc3c2)cc1 | ? | -8 | 3 | ? | 4 | 0%
Cc1ccccc1Cn1ccc(NC(=O)c2nn3cccnc3c2Cl)n1 | ? | 0 | -20 | 21µM* | -11 | .
COC(=O)C(C)NC(=S)N1CCN(c2c(F)cc3c(=O)c(C(=O)O)cn(C4CC4)c3c2OC)CC1C (centres undefined) | -28% | 3 | 14 | ? | 30 | 4%
CCCCCn1c(=O)[nH]c2cc(C(=O)N3CCN(c4cccc(OC)c4)CC3)ccc2c1=O | 15µM* | 16 | . | 23µM* | . | -1%
CCCCOCCCNC(=O)C[C@@H]1C[C@@]2(C(=O)OC)CCCCC=C2N(Cc2ccc3c(c2)OCO3)C1=O | ? | -11 | -24 | ? | -13 | 2%
CCN1CCN(C(=O)C2CCCN(S(=O)(=O)c3cccc4nsnc34)C2)CC1 (centres undefined) | 18% | -4 | -22 | 4% | -23 | -1%
CN(C)CC(C)(O)c1ccc2c(c1)CN(Cc1cccn1-c1ncccn1)CCO2 (centres undefined) | -14% | . | . | 4%[9.04 µM] | . | .
Cc1ccc2nc(-c3cccc(Cl)c3)c(Cc3cccc(F)c3)n2c1 | ? | 7 | 13 | ? | 0 | ?
COc1cccc(NC(=S)NC2CC3CCCC(C2)N3C2CCCC2)c1 (centres undefined) | ? | -2 | -1 | ? | -17 | 0%
CCc1nnc(NC(=O)c2ccncc2)s1 | -4% | 11 | -3 | 1% | 1 | 0%
O=C(NC(=S)Nc1ccccc1N1CCN(C(=O)c2ccccc2)CC1)c1ccccc1F | 18µM* | -4 | -20 | 16µM* | i | 32µM*
COc1cnc(-c2ccccn2)nc1N(C)c1ccccc1 | 0.41µM* | -22 | -68* | 0.52µM* | 114 | .
N#CC(=C(O)COC(=O)CCCNC(=O)c1ccc(Cl)cc1)c1nc2ccccc2[nH]1 | -18% | -2 | 2 | ? | -97* | .
Cc1ccc2nc(-c3ccccn3)cc(C(=O)NCCc3ccc(F)cc3)c2c1 | 21µM* | -15 | -17 | ? | 15 | -5%
O=C1NC[C@@H](CCCCN2C[C@H](Cc3ccc(O)cc3)N(CCc3ccccc3)C(=O)C2=O)N(CCC2CCCCC2)C1=O | -4% | 0 | 33 | 2% | ? | 1%
CC(Oc1ccc(Cl)cc1Cl)C(=O)NNC(=O)c1ccncc1 (centres undefined) | -9% | -9 | -4 | -4% | 0 | 1%
